Data: PubChem BioAssay (EPA / NIEHS)
Inconclusive results are not listed. The source made the active and inactive calls. How the source made its calls, unless noted: active means hit-call score of the fitted dose curve at least 0.9, where 1 is the maximum; inconclusive means response in the unintended direction; inactive means score below 0.9.

Columns and labels:
[1] = target: human CYP1A2, CYP1A2 (gene 1544) (UniProt P05177); assay: NVS_ADME_hCYP1A2: NovaScreen (NVS) CYP450-related Enzyme Activity (ADME) Assay for human CYP1A2 (AID 2283102);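 further: potency for inhibition since loss of fluorescence marks reduced CYP1A2 activity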
Sequence of human CYP1A2, CYP1A2 (gene 1544) (P05177 whole entry, looked up): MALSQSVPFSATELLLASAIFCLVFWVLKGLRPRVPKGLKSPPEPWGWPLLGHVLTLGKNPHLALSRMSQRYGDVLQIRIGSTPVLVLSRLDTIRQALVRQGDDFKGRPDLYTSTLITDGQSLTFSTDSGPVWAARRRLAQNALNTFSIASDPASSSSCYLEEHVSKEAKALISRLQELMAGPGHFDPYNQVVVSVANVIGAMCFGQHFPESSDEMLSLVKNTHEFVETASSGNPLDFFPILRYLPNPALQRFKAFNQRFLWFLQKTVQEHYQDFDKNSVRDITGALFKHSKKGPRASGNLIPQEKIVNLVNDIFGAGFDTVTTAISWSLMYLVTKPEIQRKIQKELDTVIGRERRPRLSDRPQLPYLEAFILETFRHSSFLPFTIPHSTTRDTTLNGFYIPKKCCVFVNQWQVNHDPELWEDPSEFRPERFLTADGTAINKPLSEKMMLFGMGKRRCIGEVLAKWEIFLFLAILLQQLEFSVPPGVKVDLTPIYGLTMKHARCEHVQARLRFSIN
Method in brief: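 Recombinant human CYP1A2 from insect cells, cell-free, fluorogenic substrate; read 0.5 h after dosing with loss of fluorescence signal indicating inhibition. Primary screen in duplicate at 10 uM, acetonitrile as negative control.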

[2] = target: human CYP2J2, CYP2J2 (gene 1573) (UniProt P51589); assay: NVS_ADME_hCYP2J2: NovaScreen (NVS) CYP450-related Enzyme Activity (ADME) Assay for human CYP2J2 (AID 2283106)
Sequence of human CYP2J2, CYP2J2 (gene 1573) (P51589 whole entry, looked up): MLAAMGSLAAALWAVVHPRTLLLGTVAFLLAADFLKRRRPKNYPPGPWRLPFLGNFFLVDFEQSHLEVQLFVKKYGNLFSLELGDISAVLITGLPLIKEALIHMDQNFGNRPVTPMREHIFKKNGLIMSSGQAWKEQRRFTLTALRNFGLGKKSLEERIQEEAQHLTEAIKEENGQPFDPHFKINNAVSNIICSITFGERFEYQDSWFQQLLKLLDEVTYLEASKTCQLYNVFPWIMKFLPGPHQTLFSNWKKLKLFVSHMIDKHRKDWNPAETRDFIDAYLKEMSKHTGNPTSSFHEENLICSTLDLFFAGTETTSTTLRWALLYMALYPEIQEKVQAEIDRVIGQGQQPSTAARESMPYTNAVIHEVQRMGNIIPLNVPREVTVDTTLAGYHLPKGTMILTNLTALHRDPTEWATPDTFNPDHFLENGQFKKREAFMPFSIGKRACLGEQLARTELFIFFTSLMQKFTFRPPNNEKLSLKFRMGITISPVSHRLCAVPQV
Method in brief: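 Cell-free assay of recombinant CYP2J2 with a fluorogenic substrate, read 1 h after dosing; loss of signal versus acetonitrile. Primary screen at 10 uM in duplicate, then concentration-response up to 20 uM for chemicals passing threshold (e.g., 30% inhibition).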

[3] = target: human CYP2D6, CYP2D6 (gene 1565) (UniProt P10635); assay: NVS_ADME_hCYP2D6: NovaScreen (NVS) CYP450-related Enzyme Activity (ADME) Assay for human CYP2D6 (AID 2283107)
Sequence of human CYP2D6, CYP2D6 (gene 1565) (P10635 whole entry, looked up): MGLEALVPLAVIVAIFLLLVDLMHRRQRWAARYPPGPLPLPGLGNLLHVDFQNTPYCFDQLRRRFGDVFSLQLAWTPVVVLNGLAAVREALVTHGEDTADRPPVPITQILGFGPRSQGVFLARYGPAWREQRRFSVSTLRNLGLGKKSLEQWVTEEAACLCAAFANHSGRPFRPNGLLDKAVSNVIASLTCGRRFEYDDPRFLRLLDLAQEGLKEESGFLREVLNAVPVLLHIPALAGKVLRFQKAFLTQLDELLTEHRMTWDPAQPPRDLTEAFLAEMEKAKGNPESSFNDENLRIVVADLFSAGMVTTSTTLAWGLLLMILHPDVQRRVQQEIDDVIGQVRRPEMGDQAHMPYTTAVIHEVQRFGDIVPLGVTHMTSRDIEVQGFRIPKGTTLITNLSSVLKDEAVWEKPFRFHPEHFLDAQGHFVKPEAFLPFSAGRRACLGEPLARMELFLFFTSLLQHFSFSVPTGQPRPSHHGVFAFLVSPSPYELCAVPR
Method in brief: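 Cell-free assay using recombinant human CYP2D6 expressed in insect cells, with a fluorogenic substrate read after 1 h. Primary screen in duplicate at 10 uM; actives followed up in concentration series. Loss of signal fitted relative to acetonitrile.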

[4] = target: human CYP2C9, CYP2C9 (gene 1559) (UniProt P11712); assay: NVS_ADME_hCYP2C9: NovaScreen (NVS) CYP450-related Enzyme Activity (ADME) Assay for human CYP2C9 (AID 2283108)
Sequence of human CYP2C9, CYP2C9 (gene 1559) (P11712 whole entry, looked up): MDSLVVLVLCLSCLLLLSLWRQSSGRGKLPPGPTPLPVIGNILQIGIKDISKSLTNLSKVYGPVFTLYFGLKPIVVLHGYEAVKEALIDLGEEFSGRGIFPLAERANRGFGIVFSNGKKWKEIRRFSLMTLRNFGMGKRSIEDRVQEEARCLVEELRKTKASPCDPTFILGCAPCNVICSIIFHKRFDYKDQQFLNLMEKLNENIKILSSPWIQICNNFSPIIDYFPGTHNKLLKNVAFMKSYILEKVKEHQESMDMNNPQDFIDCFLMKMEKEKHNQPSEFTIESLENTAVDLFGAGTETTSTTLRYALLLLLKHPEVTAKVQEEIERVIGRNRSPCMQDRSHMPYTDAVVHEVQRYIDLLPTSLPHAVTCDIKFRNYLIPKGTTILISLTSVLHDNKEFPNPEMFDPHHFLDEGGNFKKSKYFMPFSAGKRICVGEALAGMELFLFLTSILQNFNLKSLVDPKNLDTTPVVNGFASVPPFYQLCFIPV
Method in brief: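 Fluorescence readout of CYP2C9 activity (SF9-expressed human enzyme) at 0.75 h. The primary screen used 10 uM in duplicate, with concentration-response follow-up for actives; acetonitrile was the negative control.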

[5] = target: Cytochrome P450 2C19 (Homo sapiens) (UniProt P33261); assay: NVS_ADME_hCYP2C19: NovaScreen (NVS) CYP450-related Enzyme Activity (ADME) Assay for human CYP2C19 (AID 2283113);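 further: potency for inhibition seen as loss of fluorescent signal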
Method in brief: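 Cell-free recombinant human CYP2C19 from insect cells, fluorescent substrate; activity read by fluorescence intensity 1 h after dosing. Primary screen in duplicate at 10 uM; actives retested in concentration series. Signal loss versus acetonitrile negative control.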

[6] = target: rat CYP2A1, Cyp2a1 (gene 24894) (UniProt P11711); assay: NVS_ADME_rCYP2A1: NovaScreen (NVS) CYP450-related Enzyme Activity (ADME) Assay for rat CYP2A1 (AID 2283114; active means hit-call score of the fitted dose curve at least 0.9, where 1 is the maximum; inactive means score below 0.9)
Sequence of rat CYP2A1, Cyp2a1 (gene 24894) (P11711 whole entry, looked up): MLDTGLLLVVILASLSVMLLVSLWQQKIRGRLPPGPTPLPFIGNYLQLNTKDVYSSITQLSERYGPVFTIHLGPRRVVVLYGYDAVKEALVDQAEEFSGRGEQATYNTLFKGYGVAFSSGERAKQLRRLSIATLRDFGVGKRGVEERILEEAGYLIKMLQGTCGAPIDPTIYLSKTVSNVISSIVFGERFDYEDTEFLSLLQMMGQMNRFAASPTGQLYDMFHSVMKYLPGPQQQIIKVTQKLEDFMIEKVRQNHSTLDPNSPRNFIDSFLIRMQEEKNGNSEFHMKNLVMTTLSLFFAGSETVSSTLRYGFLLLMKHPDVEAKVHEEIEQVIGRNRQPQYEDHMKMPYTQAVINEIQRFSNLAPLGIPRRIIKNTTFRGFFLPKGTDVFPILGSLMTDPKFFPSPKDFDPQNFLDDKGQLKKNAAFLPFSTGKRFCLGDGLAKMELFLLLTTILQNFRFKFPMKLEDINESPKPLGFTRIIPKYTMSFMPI
Method in brief: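 Recombinant rat CYP2A1, cell-free, fluorogenic substrate turnover read by fluorescence intensity 0.75 h after dosing. Primary screen at 10 uM in duplicate; actives rerun as concentration-response up to 20 uM; loss of signal versus acetonitrile control.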

[7] = target: rat CYP1A2, Cyp1a2 (gene 24297) (UniProt P04799); assay: NVS_ADME_rCYP1A2: NovaScreen (NVS) CYP450-related Enzyme Activity (ADME) Assay for rat CYP1A2 (AID 2283115)
Sequence of rat CYP1A2, Cyp1a2 (gene 24297) (P04799 whole entry, looked up): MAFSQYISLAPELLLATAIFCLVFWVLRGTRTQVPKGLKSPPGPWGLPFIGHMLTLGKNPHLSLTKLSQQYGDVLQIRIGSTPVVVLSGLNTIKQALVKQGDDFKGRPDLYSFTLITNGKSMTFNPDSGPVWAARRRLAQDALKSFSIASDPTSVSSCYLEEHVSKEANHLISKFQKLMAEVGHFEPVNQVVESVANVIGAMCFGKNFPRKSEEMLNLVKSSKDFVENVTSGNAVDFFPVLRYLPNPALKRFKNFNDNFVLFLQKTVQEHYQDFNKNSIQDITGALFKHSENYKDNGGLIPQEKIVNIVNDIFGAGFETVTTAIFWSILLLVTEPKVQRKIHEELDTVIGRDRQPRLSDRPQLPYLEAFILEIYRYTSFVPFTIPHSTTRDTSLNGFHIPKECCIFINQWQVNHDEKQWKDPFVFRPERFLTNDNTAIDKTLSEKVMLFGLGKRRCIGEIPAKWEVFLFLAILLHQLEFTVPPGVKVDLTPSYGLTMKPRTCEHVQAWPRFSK
Method in brief: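 Cell-free recombinant rat enzyme with fluorogenic substrate, read by fluorescence intensity 1 hour after dosing. Loss of signal versus acetonitrile negative control; primary screen at 10 uM in duplicate, actives followed in concentration series.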

[8] = target: rat CYP2A2, Cyp2a2 (gene 24895) (UniProt P15149); assay: NVS_ADME_rCYP2A2: NovaScreen (NVS) CYP450-related Enzyme Activity (ADME) Assay for rat CYP2A2 (AID 2283116)
Sequence of rat CYP2A2, Cyp2a2 (gene 24895) (P15149 whole entry, looked up): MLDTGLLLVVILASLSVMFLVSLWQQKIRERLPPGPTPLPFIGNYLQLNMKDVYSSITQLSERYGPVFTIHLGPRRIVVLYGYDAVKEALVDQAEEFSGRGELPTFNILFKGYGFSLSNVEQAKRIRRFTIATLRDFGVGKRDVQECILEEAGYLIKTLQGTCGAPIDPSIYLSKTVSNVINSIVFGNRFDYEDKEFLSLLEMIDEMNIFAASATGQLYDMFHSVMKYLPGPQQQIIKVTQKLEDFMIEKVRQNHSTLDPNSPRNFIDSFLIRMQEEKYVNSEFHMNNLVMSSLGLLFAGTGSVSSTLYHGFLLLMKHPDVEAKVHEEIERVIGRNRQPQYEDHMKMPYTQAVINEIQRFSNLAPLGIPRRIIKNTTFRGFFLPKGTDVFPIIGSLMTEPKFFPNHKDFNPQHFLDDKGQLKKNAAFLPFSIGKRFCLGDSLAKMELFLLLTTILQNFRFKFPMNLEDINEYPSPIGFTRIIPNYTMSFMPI
Method in brief: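 Cell-free recombinant rat CYP2A2 activity with fluorogenic substrate, fluorescence read 0.2 h after dosing. Chemicals screened at 10 uM in duplicate, hits then run in concentration-response up to 20 uM; signal loss versus acetonitrile baseline.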

[9] = target: rat CYP2C11, Cyp2c11 (gene 29277) (UniProt P08683); assay: NVS_ADME_rCYP2C11: NovaScreen (NVS) CYP450-related Enzyme Activity (ADME) Assay for rat CYP2C11 (AID 2283118)
Sequence of rat CYP2C11, Cyp2c11 (gene 29277) (P08683 whole entry, looked up): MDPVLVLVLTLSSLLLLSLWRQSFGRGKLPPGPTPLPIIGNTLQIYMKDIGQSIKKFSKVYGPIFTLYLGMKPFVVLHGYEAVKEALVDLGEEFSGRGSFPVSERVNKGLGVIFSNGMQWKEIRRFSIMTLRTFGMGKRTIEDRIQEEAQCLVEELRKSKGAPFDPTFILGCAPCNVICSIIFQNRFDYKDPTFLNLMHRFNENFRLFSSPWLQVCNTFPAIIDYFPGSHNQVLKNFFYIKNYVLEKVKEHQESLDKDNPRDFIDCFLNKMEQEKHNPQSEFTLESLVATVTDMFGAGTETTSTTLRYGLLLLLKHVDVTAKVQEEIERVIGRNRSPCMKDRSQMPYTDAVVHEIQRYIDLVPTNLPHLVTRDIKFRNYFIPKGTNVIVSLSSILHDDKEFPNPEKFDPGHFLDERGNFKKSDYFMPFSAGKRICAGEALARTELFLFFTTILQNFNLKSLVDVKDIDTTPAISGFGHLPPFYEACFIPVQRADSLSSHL
Method in brief: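 Cell-free recombinant rat enzyme with fluorescent substrate; readout 0.33 h after dosing, loss of signal versus acetonitrile control. Initial duplicate single-point at 10 uM; actives rerun in concentration series.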

[10] = system: rat CYP2C6, gene 293989; assay: NVS_ADME_rCYP2C6: NovaScreen (NVS) CYP450-related Enzyme Activity (ADME) Assay for rat CYP2C6 (AID 2283120)
Method in brief: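 Cell-free recombinant rat CYP2C6 with fluorogenic substrate, read by fluorescence 1 h after dosing; acetonitrile as negative control. Primary screen at 10 uM in duplicate, actives then in concentration-response up to 20 uM.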

[11] = target: rat CYP2C13, Cyp2c13 (gene 171521) (UniProt P20814); assay: NVS_ADME_rCYP2C13: NovaScreen (NVS) CYP450-related Enzyme Activity (ADME) Assay for rat CYP2C13 (AID 2283121)
Sequence of rat CYP2C13, Cyp2c13 (gene 171521) (P20814 whole entry, looked up): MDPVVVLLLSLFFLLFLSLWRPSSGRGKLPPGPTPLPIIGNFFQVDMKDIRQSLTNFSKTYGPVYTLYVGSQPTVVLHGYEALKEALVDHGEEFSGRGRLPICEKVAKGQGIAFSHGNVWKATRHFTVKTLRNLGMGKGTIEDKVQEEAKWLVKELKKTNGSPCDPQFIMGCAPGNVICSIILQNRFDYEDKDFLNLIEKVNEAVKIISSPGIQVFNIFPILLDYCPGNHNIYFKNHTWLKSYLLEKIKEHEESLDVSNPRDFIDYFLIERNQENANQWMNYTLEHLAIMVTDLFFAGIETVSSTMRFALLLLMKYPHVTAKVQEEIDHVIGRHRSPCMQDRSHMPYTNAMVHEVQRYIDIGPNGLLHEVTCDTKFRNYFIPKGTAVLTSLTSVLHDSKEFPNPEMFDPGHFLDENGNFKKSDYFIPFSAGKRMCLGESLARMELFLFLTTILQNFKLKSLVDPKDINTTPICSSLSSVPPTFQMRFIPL
Method in brief: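 Recombinant rat CYP2C13 with fluorogenic substrate, 0.75 h cell-free incubation; primary screen in duplicate at 10 uM, actives followed in concentration series. Fluorescence loss relative to acetonitrile control indicates inhibition.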

[12] = system: rat CYP3A1, gene 25642; assay: NVS_ADME_rCYP3A1: NovaScreen (NVS) CYP450-related Enzyme Activity (ADME) Assay for rat CYP3A1 (AID 2283126)
Method in brief: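 Cell-free recombinant CYP assay with fluorescent substrate, read 0.5 h after dosing. Screened at 10 uM in duplicate, hits at up to 20 uM in concentration-response; loss of signal versus acetonitrile baseline.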

[13] = target: rat CYP3A2, Cyp3a2 (gene 266682) (UniProt P05183); assay: NVS_ADME_rCYP3A2: NovaScreen (NVS) CYP450-related Enzyme Activity (ADME) Assay for rat CYP3A2 (AID 2283128)
Sequence of rat CYP3A2, Cyp3a2 (gene 266682) (P05183 whole entry, looked up): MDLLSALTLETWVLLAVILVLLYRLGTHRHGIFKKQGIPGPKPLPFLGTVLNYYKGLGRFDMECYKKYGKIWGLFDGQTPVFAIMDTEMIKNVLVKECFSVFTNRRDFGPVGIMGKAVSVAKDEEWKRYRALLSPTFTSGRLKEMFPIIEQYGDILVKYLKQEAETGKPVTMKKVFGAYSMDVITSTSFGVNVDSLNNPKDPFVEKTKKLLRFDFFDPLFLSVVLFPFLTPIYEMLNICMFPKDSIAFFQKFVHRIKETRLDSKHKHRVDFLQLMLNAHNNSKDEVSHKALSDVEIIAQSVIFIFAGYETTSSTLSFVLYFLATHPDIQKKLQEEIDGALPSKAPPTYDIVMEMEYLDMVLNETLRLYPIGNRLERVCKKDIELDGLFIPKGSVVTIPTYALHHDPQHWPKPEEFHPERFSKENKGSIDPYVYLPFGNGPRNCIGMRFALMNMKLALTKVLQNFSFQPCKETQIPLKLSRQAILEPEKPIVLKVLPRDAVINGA
Method in brief: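 Cell-free rat CYP3A2 enzyme assay with fluorescent substrate, read 0.5 h after dosing. Primary duplicate screen at 10 uM; actives run in concentration-response up to 20 uM, relative to acetonitrile baseline.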

[14] = target: human Acetylcholinesterase (AChE), ACHE (gene 43) (UniProt P22303); assay: NVS_ENZ_hAChE: NovaScreen (NVS) Enzymatic Assay for human Acetylcholinesterase (AChE) (AID 2283129)
Method in brief: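 Cell-free colorimetric enzyme-activity assay; compounds read 0.33 hour after dosing, loss of signal vs DMSO baseline. Primary screen in duplicate at 25 uM single concentration, with active compounds retested in concentration series.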

[15] = system: rat CYP2B1, gene 24300; assay: NVS_ADME_rCYP2B1: NovaScreen (NVS) CYP450-related Enzyme Activity (ADME) Assay for rat CYP2B1 (AID 2283117)
Method in brief: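 Recombinant rat CYP2B1 with fluorogenic substrate, read at 0.75 h. Primary screen in duplicate at 10 uM; compounds meeting threshold (e.g., 30% inhibition) re-run in concentration-response up to 20 uM. Fitted against acetonitrile control.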

COP(=S)(OC)Oc1ccc([N+](=O)[O-])cc1
AC50 [1]: 1.06 µM (active) | AC50 [2]: 2.25 µM (active) | AC50 [3]: 4.79 µM (active) | AC50 [4]: 4.05 µM (active) | AC50 [5]: 0.25 µM (active) | AC50 [6]: 7.12 µM (active) | outcome [7]: inactive | AC50 [8]: 5.69 µM (active) | AC50 [9]: 2.77 µM (active) | AC50 [10]: 0.344 µM (active) | AC50 [11]: 6.55 µM (active) | AC50 [12]: 6.49 µM (active) | AC50 [13]: 4.97 µM (active) | outcome [14]: inactive

COc1nn(CSP(=S)(OC)OC)c(=O)s1
AC50 [1]: 3.25 µM (active) | AC50 [2]: 2.06 µM (active) | AC50 [3]: 3.83 µM (active) | AC50 [4]: 2.88 µM (active) | AC50 [5]: 0.124 µM (active) | AC50 [8]: 4.97 µM (active) | AC50 [15]: 2.65 µM (active) | AC50 [9]: 0.564 µM (active) | AC50 [10]: 0.258 µM (active) | AC50 [12]: 4.25 µM (active) | AC50 [13]: 0.774 µM (active)

O=S1OCC2C(CO1)C1(Cl)C(Cl)=C(Cl)C2(Cl)C1(Cl)Cl (stereo unspecified)
AC50 [5]: 1.64 µM (active)
